Only some compounds are listed: those with a hit (about 19% of all), similar ones and a draw of the others.
Chronic BCR inh = qHTS Assay to Find Inhibitors of Chronic Active B-Cell Receptor Signaling; ABC-DLBCL IkBa-CBG/CBR reporter, luminescence ratio, 4 h; Potency, µM (doses to about 46.1 µM), inactives show at the highest dose activity change, negative = inhibition, actives largely listed as inhibitors; hit rate 0.05% among 340,000; AID 493014, 2011; active = well fitted inhibition curve with a large enough effect in the signal ratio, with a control signal flat, not every such curve was filed as active; inconclusive = small, poorly fitted or top-dose-only effect, or effect the other way, or a change in a side signal; the % refers to the signal ratio;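 also: potency is read from the fitted curve at half-maximal effect; plate controls were basal doxycycline-induced cells for no effect and cells given 10 µM MG132 for full effect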
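Doxycycline induced both beetle luciferases in TMD8 lymphoma cells; IKK-driven degradation limits the IkappaBalpha-fused green signal, while red luminescence normalises for cell number and nonspecific effects. Compounds tested up to 46 uM, 4 hrs.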
DT40 TDP1 CPT = qHTS for Inhibitors of human tyrosyl-DNA phosphodiesterase 1 (TDP1): qHTS in cells in presence of CPT. chicken DT40 Tdp1-/-;hTDP1 cells + 20 nM CPT, ATP luminescence, 48 h. Potency, µM (top dose mostly 46.2 µM), for the others: at the highest dose activity change, negative = growth inhibition, actives largely listed as inhibitors. hit rate 12% among 420,000; also: potency is read from the fitted curve at half-maximal effect; % is scaled to controls: 0 for no effect and ±100 for the full control effect; nearly all actives have a fitted effect of over 55% in size
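Cell growth measured by CellTiter-Glo luminescence after a minimum 48 h, 37 C compound exposure with 20 nM CPT in Tdp1-knockout DT40 cells stably expressing hTDP1, seeded 400/well; qHTS titration format.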
SW480 rerep = A quantitative high throughput screen for small molecules that induce DNA re-replication in SW480 colon adenocarcinoma cells. hit rate 1.8% among 340,000. SW480 DNA re-replication, Hoechst DNA content imaging, 48 h. AID 624297, 2012. Potency, µM (highest dose often 46.1 µM), inactives show at the highest dose re-replication activation, hits mostly activators; also: potency is read from the fitted curve at half-maximal effect; % of control where 0% means no effect; nearly all actives have a fitted effect of over 55% in size
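Hoechst fluorescence of nuclei (405 nm excitation, 500-530 nm emission) measured by plate-scanning imager after 48 hr compound exposure at 37 C; re-replication scored as increased number of nuclei with elevated intensity.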
MCF10A rereplic = A quantitative high throughput screen for small molecules that induce DNA re-replication in MCF 10a normal breast cells. AID 624296, 2012. hit rate 2.9% among 350,000. MCF 10A DNA re-replication, Hoechst nuclear intensity, 48 h. Potency, µM (top dose mostly 46.1 µM), inactives show top-dose activity, positive = re-replication, actives largely listed as activators; also: potency is read from the fitted curve at half-maximal effect; % of control where 0% means no effect; nearly all actives have a fitted effect of over 50% in size
IL-1B inflam inh = qHTS for Inhibitors of Inflammasome Signaling: IL-1-beta AlphaLISA Primary Screen; AID 743279, 2014; THP-1 LPS/ATP IL-1B secretion, AlphaLISA, 16 h; active compounds read low; activity change, % at 57.5 µM; hit rate 4.7% among 360,000; in the data active = activity change below about -50%; inconclusive = mostly about -30% to -49%; also: % is scaled to controls: 0 for no effect and ±100 for the full control effect
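Secreted IL-1B measured by AlphaLISA bead assay after 16 h compound exposure of THP-1 cells; compounds (final up to 57.5 uM) added 1 h before LPS (250 ng/mL) and ATP (1.25 mM) stimulation; lower signal means less secretion.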
DT40 TDP1 no CPT = qHTS for Inhibitors of human tyrosyl-DNA phosphodiesterase 1 (TDP1): qHTS in cells in absence of CPT. DT40 Tdp1-/- hTDP1 cells, no CPT, ATP luminescence, 48 h. Potency, µM (titrated, usually from 46.2 µM), without a hit: top-dose activity change, negative = growth inhibition, actives largely listed as inhibitors. hit rate 15% among 420,000. AID 686978, 2013; also: potency is read from the fitted curve at half-maximal effect; % is scaled to controls: 0 for no effect and ±100 for the full control effect; nearly all actives have a fitted effect of over 55% in size
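Growth kinetics read by CellTiter-Glo luminescence after ≥48 hr at 37 °C. Cells: DT40 Tdp1-/- stably carrying human TDP1, 400 per well, compound exposure in the absence of CPT (DMSO vehicle).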
The depositor's hits bear a star; ? = inconclusive; nt = no result shown; ! = not active in a repeat; [ ] = remark or other dose. Unless noted, calls follow the shape of the dose curve; as a rule, active = well fitted curve in the direction sought with a large enough effect; inconclusive = small, poorly fitted or top-dose-only effect, or another doubt; inactive = no such curve, though single readings can be large; an effect the other way counts as inactive or inconclusive.

SMILES | Chronic BCR inh | DT40 TDP1 CPT | SW480 rerep | MCF10A rereplic | IL-1B inflam inh | DT40 TDP1 no CPT
O=C(C(=O)N1CCC(c2ccccc2)CC1)c1cccc([N+](=O)[O-])c1 | nt | -8% | nt | nt | -4 | ?
Cn1cc(SCC(=O)NCc2ccc(F)cc2)c2ccccc21 | -16% | 10% | 2% | 4% | -17 | 1%
COCCn1c(C)cc(C(=O)CSc2nnc3ccccn23)c1C | -15% | -4% | -12% | 11% | -8 | -2%
CCOC(=O)CCCn1nc(C)n2c(cc3sccc32)c1=O | ? | -13% | -3% | -8% | -1 | ?
COc1cc(/C=N/NC(N)=O)ccc1OC(=O)c1ccc(C)cc1 | 2% | nt | nt | nt | nt | nt
CCOC(=O)C1(Cc2ccccc2C)CCCN(S(=O)(=O)c2cccnc2)C1 (configuration not stated) | 8% | ? | 0% | 0% | 27 | 16µM*
NS(=O)(=O)c1ccc(CNC(=O)c2cc(-c3cccnc3)nc3ccc(Br)cc23)cc1 | 3% | -1% | -2% | 1% | -26 | 8%
Cc1cc(NCc2ccccc2)c2ccccc2n1 | 4% | 21µM* | 1% | 13% | ? | 21µM*
CCN(C(=O)c1cc2c(s1)-c1ccccc1OC2)c1cccc(C(F)(F)F)c1 | nt | 18µM* | nt | nt | nt | 18µM*
COc1cc(NC(=O)Cn2c(=O)n(Cc3ccco3)c(=O)c3sc4ccccc4c32)cc(OC)c1 | nt | -21% | nt | nt | nt | -29%
CC1=CC(C)(C)N=C(Nc2nc(C)c3cc(C)cc(C)c3n2)N1 | ? | 15µM* | 0% | 27% | -95* | 16µM*
CCOCCCNC(=O)Cn1nc(CC)n2c(cc3c(OC)cccc32)c1=O | nt | -10% | nt | nt | nt | -1%
COc1ccc([C@H]2CC(=O)C=C(c3ccc4ccccc4c3)C2)cc1OC | -4% | ? | -2% | ? | ? | 16µM*
Cc1ccc(S(=O)(=O)N2CCCCC2)cc1NC(=O)Cn1ncc(Cl)c(Cl)c1=O | ? | 4.6µM* | ? | ? | -102* | 2.1µM*
C=CCN1CC(C(=O)N(CCCN(C)C)C(=O)NCC)CC2c3cccc4[nH]cc(c34)CC21 (configuration not stated) | nt | nt | -12% | -1% | nt | nt
N=c1n(CCCOc2ccccc2Cl)c2ccccc2n1CC(N)=O | ? | 18µM* | ? | 20% | -102* | 21µM*
Cc1ccc(CNS(=O)(=O)c2ccc(-c3cnc(C4CC4)o3)cc2)cc1 | -2% | ? | 2% | 13% | 10 | ?
CCN1CCN(c2cc(C)c3cc(NC(=S)N4CCN(c5ccccc5)CC4)ccc3n2)CC1 | 16% | 7.3µM* | 18µM* | 21µM* | 56 | 10µM*
Cc1nc2ccccc2c(N)c1C(=O)/C=C/c1ccccc1 | ? | ? | ? | 27% | -100* | ?
O=c1c2sc3ccccc3c2n(Cc2cccc(Cl)c2)c(=O)n1Cc1ccccc1 | nt | 13µM* | nt | nt | nt | ?
CN1CCN(c2nc3cc(C(F)(F)F)ccc3n3cccc23)CC1 | nt | ? | -6% | ? | ? | 21µM*
CCOc1ccc2nc(C)cc(Nc3cccc([N+](=O)[O-])c3)c2c1 | 4% | 3.3µM* | ? | 18µM* | -118* | 12µM*
c1ccc(Cc2nnc(Sc3ccccc3)c3ccccc23)cc1 | ? | ? | 15µM* | ? | -68* | ?
O=C(O)C1CCC(N2C(=O)c3cccc([N+](=O)[O-])c3C2=O)CC1 (configuration not stated) | 0% | -3% | -4% | -4% | 4 | 5%
Cc1noc(C)c1S(=O)(=O)Nc1ccc2c(c1)CC(=O)N([C@H](C)CO)C[C@H](C)[C@H](CN(C)S(=O)(=O)c1ccc(F)cc1)O2 | 0% | -62% | ? | -11% | -16 | ?
SMILES | Chronic BCR inh | DT40 TDP1 CPT | SW480 rerep | MCF10A rereplic | IL-1B inflam inh | DT40 TDP1 no CPT
CCOc1ccc(C(=O)Nc2sc3c(c2C(=O)OC)CC(C)(C)NC3(C)C)cc1 | -1% | ? | 1% | 0% | -16 | 16µM*
CN1CCC(C(=O)N2CCCC(C(=O)c3ccc4c5c(cccc35)CC4)C2)CC1 (configuration not stated) | -3% | ? | 19% | 1% | -12 | 18µM*
CC(C)CCNC(=O)C(c1ccco1)N(CCCO)C(=O)Cn1nnc(-c2ccc(F)cc2)n1 (configuration not stated) | 5% | -10% | 1% | -1% | -15 | -20%
CCCCCCOc1ccc(-c2nc3ccc(Br)cc3c(=O)o2)cc1 | nt | -1% | nt | nt | nt | 0%
O=C(NCc1ccccc1)C(C1CC1)n1c(=O)c(-c2cc3ccccc3[nH]2)nc2ccccc21 (configuration not stated) | nt | ? | nt | nt | -17 | ?
Cc1cc(Nc2ccccc2Cl)c2ccccc2n1 | nt | 23µM* | -1% | ? | -96* | 13µM*
O=C(c1cc(-c2ccco2)nc2ccccc12)N1CCN(c2ccc(F)cc2)CC1 | -5% | 21µM* | 2% | ? | -9 | 13µM*
COc1ccc(OC(C)C(=O)N(C)Cc2nc(-c3cccc(C)c3)no2)cc1 (configuration not stated) | ? | -21% | -4% | 2% | 36 | ?
COc1ccc(S(=O)(=O)N2CCCCC2)cc1NC(=O)c1cncc(Br)c1 | -1% | -22% | 5% | -2% | 4 | 7%
NC(=NCCc1ccc(Cl)cc1)NS(=O)(=O)c1ccccc1 | -1% | ? | 12% | 0% | 1 | -24%
O=C(COc1ccccc1)Nc1nc2cc3c(cc2s1)OCCO3 | 1% | 0% | -17% | -10% | -19 | 13%
C[C@]12C(=O)N(c3cccc(F)c3)C(=O)N1[C@@H]1c3ccccc3OC[C@@H]1[C@H]2c1ccccc1 | 0% | 12µM* | 13% | 15% | -19 | 21µM*
CC(=O)c1ccc(CC2SC(N)=NC2=O)cc1 (configuration not stated) | -2% | -9% | -3% | 17% | -15 | -2%
CC(C)(C)N1CC(C(=O)Nc2ccc(C(N)=O)cc2)CC1=O (configuration not stated) | nt | -2% | nt | nt | 11 | 3%
O=C(Nc1nc2c(Cl)cccc2s1)c1ccc([N+](=O)[O-])o1 | ? | 21µM* | -5%[9.22 µM] | ? | -11 | 16µM*
CCCCCCCC/C=C\CCCCCCCC(=O)NCc1ccc(O)c(OC)c1 | nt | 3.3µM* | -4% | 24µM* | nt | ?
COc1ccc(CC(N)c2csc(Nc3nc(C)cnc3C)n2)cc1 (configuration not stated) | nt | 18µM* | nt | nt | -23 | 15µM*
